# Assay outcomes: PubChem, several laboratories
# Rv3671c inh: Rv3671c (M. tuberculosis) protease inhibition; P9WHR9; inhibition, % at 5.96 µM; 0.048% of 320,000 active; in the data active = inhibition above about 38%;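 also: extracellular domain of Rv3671c used as enzyme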
# Target sequence (P9WHR9 whole entry, looked up, the tested form may be a part): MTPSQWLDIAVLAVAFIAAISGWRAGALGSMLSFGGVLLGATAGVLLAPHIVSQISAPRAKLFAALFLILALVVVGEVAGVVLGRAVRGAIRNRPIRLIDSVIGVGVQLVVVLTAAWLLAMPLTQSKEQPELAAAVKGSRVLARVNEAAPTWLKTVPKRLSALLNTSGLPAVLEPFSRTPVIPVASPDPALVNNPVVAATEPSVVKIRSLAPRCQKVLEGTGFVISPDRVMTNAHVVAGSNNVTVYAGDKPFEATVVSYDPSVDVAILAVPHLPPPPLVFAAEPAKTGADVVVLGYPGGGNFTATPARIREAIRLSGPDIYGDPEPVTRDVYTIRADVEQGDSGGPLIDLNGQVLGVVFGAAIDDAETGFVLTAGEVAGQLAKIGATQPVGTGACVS
# Mtb betalactam: beta-lactam sensitization of Mtb H37Rv; 0.27% of 330,000 active; inhibition, % at 25 µM; M. tuberculosis H37Rv growth with meropenem, percent inhibition; call rule not given here;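 also: growth measured after seven days incubation then overnight dye step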
# FadD28 binding: blocks FadD28 binding to the bisubstrate probe; fluorescence polarization; inhibition, % at 12.5 µM; AID 588549; 0.22% of 360,000 active; in the data active = inhibition above about 8.5%, passing the limit was not always enough
# FBA Mtb inh: Mtb fructose-bisphosphate aldolase inhibition | P9WQA3 | purified M. tuberculosis FBA, fluorescence read-out | inhibition, % at 1 µM | 2.3% of 360,000 active; in the data active = inhibition above about 27%
# Mtb UGM inh: Mtb UDP-galactopyranose mutase inhibition | AID 504406 | P9WIQ1 | purified UGM, fluorescence polarization probe displacement | inhibition, % at 10 µM | 0.06% of 320,000 active; in the data active = inhibition above about 10%, passing the limit was not always enough
# GDH-TPI inh: inhibits GDH-TPI coupling enzymes, artifact for Mtb FBA screen. inhibition, % at 4.8 µM. AID 588335. 1.2% of 360,000 active. GDH-TPI coupled enzyme counterscreen, NADH absorbance; in the data active = inhibition above about 30%
# Hits are given with their value; i = inactive; ? = inconclusive; nt = no result given; + = active, no number. A selection: hits, their analogues and other compounds. The true share with any hit is near 3.7%.
SMILES,Rv3671c inh,Mtb betalactam,FadD28 binding,FBA Mtb inh,Mtb UGM inh,GDH-TPI inh
COc1ccc(/C=N/Nc2ccc(C(=O)O)cc2)c(OC)c1OC,i,i,i,i,i,i
COc1ccccc1NC(=O)C(C)OC(=O)C1CCN(S(=O)(=O)c2ccccc2C(F)(F)F)CC1 (configuration not stated),nt,nt,i,i,nt,i
S=C(NCCc1ccccc1)N/N=C/c1ccc(Cl)cc1,i,i,i,i,i,i
O=C(CCN1C(=O)S/C(=C\c2ccc(F)cc2)C1=O)Nc1ccc(O)cc1C(=O)O,i,i,i,i,i,43
c1ccc2c(c1)[nH]c1ccccc12,i,i,i,i,i,i
COc1ccc([C@@H]2CC(=O)[C@@H]3CN(S(=O)(=O)c4ccc(C)cc4)[C@H](c4cccc(Cl)c4)C[C@@H]3N2S(=O)(=O)c2ccccc2)cc1,nt,nt,i,i,nt,nt
CCCc1cc(=O)oc2c(CNc3ccc(OCC)cc3)c(O)ccc12,i,i,i,164.8,i,i
CC1(C(=O)Nc2ccc3c(c2)OCCO3)CCC(=O)N1C1CC1 (configuration not stated),nt,nt,i,i,nt,nt
CN(CC(=O)Nc1cccc(F)c1)C(=O)c1ccccc1-n1cnnn1,nt,nt,i,i,nt,i
COc1ccc(-c2cc(=Nc3ccccc3)c3cc(C)ccc3o2)cc1,i,i,i,+,i,i
Cc1ccc(/C=C/C(=O)c2ccccc(=O)c2O)cc1C,i,i,i,i,i,i
Cc1ccc(-n2cccc2/C=C2\C(=N)N3N=C(C(C)C)SC3=NC2=O)cc1,i,i,i,i,i,i
COc1ccc(C(=O)COC(=O)CCC(=O)Nc2ccc(C(C)=O)cc2)cc1,i,i,i,+,i,i
COc1ccc(CCNC(=O)Cc2cc3c(cc2[N+](=O)[O-])OCO3)cc1OC,nt,nt,i,i,nt,i
O=C1NC2=C(C(=O)c3ccccc32)C(c2ccccc2)N1 (configuration not stated),i,i,i,i,i,i
O=C(O)c1ccc(N=c2oc3cc(O)ccc3cc2C(=O)NCc2ccccc2)cc1,i,i,?,+,i,i
Cc1cc(C)nc(NS(=O)(=O)c2ccc(N/C=C\C(=O)c3ccc(Cl)cc3)cc2)n1,i,i,i,i,i,31
N#CC(C#N)=C1CCCc2sccc21,nt,nt,i,i,nt,32.6
CC(=O)Nc1cccc(C(=O)OCC(=O)N2CCN(C(=O)COC(=O)c3cccc(NC(C)=O)c3)CC2)c1,nt,nt,i,i,nt,i
CCn1c(C)csc1=NC(=O)c1ccccc1,i,i,i,i,i,34.0
Nc1ccc(-c2nc3ccc(C(=O)O)cc3s2)cc1,i,i,i,nt,i,54.4
OC(c1ccco1)c1nc(-c2cccs2)cs1 (configuration not stated),nt,nt,i,i,nt,i
Cc1ccc([C@@H]2CC(=O)[C@@H]3CN(S(=O)(=O)c4ccc(C)cc4)[C@H](c4ccc(Cl)cc4)C[C@@H]3N2S(=O)(=O)c2ccc(Cl)cc2)cc1,nt,nt,i,i,nt,i
COC(=O)[C@@]1(Cc2ccccc2)[C@H]2C(=O)N(C)C(=O)[C@H]2[C@H]2CN=C(SCc3ccc(C#N)cc3)N21,nt,nt,i,i,nt,i
O=C(Nc1cccc(-c2cn3cccnc3n2)c1)c1ccc(Br)o1,i,?,i,+,i,i
SMILES,Rv3671c inh,Mtb betalactam,FadD28 binding,FBA Mtb inh,Mtb UGM inh,GDH-TPI inh
Cc1cccc(NC(=O)c2sc(NC(=O)c3ccco3)c(C#N)c2C)c1C,i,i,i,i,i,36
O=C(CC(=O)c1ccccc1)CS(=O)(=O)c1ccccc1,nt,nt,i,i,nt,41
COc1ccc(-c2cc(=NCCC(=O)O)c3cc(C)ccc3o2)cc1,nt,nt,i,+,nt,i
COc1ccc(C(=O)Nc2ccc(N3CCOCC3)cc2)cc1S(=O)(=O)N1CCOCC1,nt,nt,i,i,nt,i
COc1ccc(N2CC(C(=O)Nc3cccc(OC(C)C)c3)CC2=O)cc1 (configuration not stated),i,i,i,i,i,i
C/C(=N\NC(=O)CC#N)c1cc2ccc(O)cc2oc1=O,i,i,i,+,i,i
C(=N\Nc1cc(N2CCCCC2)ncn1)/c1ccco1,i,i,i,i,i,42
O=C(COC(=O)c1cccc([N+](=O)[O-])c1)c1ccc2c(c1)OCO2,i,i,nt,nt,i,nt
CCCn1c(CC)nc([N+](=O)[O-])c1Sc1ncn[nH]1,nt,nt,i,i,nt,i
COc1ccc(-c2cn3ccccc3n2)cc1,i,i,i,113.6,i,i
CC(C)(C)CC(=O)Nc1ccc(-c2cn3cccnc3n2)cc1,i,i,i,+,i,i
O=C(NCc1ccco1)c1ccc2sc([C@@H]3O[C@H](CO)[C@H](O)[C@H](O)[C@H]3O)nc2c1,nt,nt,i,i,nt,i
O=C(NCCN1C(=O)S/C(=C\c2ccc(Cl)cc2)C1=O)c1ccc(F)c(S(=O)(=O)N2CCOCC2)c1,i,i,i,i,i,i
O=C(N/N=C/c1sc(=O)n(-c2ccccc2)c1Cl)c1ccccc1,i,i,i,i,i,31
Cc1occc1C(=O)NC(C)C1CCCO1 (configuration not stated),i,i,i,33,i,i
CCN(C(=O)COC(=O)c1ccc(O)cc1)c1cccc2ccccc12,i,i,i,i,i,i
Cc1cc2nc(/C=C/c3cccnc3)[nH]c2cc1C,nt,i,i,+,i,44.8
Cc1cc(=O)oc2cc(OCC(=O)NCCCN3CCOCC3)ccc12,i,i,i,i,i,i
O=C(N/N=C/c1ccc([N+](=O)[O-])o1)c1cc2ccccc2o1,i,i,i,i,i,37.4
CC1(C(=O)Nc2cnc3ccccc3c2)CCN1CCOc1ccccc1 (configuration not stated),nt,nt,i,i,nt,i
COc1ccc(C2Nc3ccccc3C(=O)N2NC(=O)c2ccccc2)cc1OC (configuration not stated),i,i,i,i,i,i
O=C(Nc1ccc2oc(-c3ccccc3F)nc2c1)c1ccccc1F,i,i,i,i,i,i
Nc1ccc(-c2nc3ccc(N)cc3s2)cc1,i,i,i,+,i,47.4
CCN(CC)c1ccc(C=Nc2ccc(C#N)cc2)c(O)c1,i,i,i,i,i,45
Cc1c(C)n(Cc2ccccc2)c2ccc(C(=O)OCCN(C)C)cc12,i,i,i,i,i,i
COc1ccccc1Nc1ccc2c(O)cc(S(=O)(=O)O)cc2c1,nt,nt,69.7,i,nt,i
CC1=CC=CN2C1=NC(=O)CC2(C)C(=O)N(CC(=O)NC1CCCC1)c1cc(C)cc(C)c1 (configuration not stated),i,i,i,174,i,i
Clc1ccccc1-c1cnc2sc(NCc3ccc4c(c3)OCO4)nn12,nt,nt,i,i,nt,i
Nc1nnc(CC(=O)N/N=C/c2ccc([N+](=O)[O-])cc2)s1,i,i,i,i,i,i
